Composite z-score and z-score data for 6 compounds are collected here from PubChem BioAssay.

Active and inactive are the calls of the source.

Assay [1] relates to PRMT1 (protein arginine N-methyltransferase 1). The assay can be described thus: small molecules binding arginine methyltransferase PRMT1 – biochemical, small-molecule microarray, 635 nm fluorescence, primary screen (AID 1088).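 Note: binding of Prmt1 protein to compounds spotted on small-molecule microarray slides.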 To be noted: higher = more signal.
Assay [2] in a line: growth effects on S. cerevisiae YJM789 – YJM789 clinical isolate, OD600, 24 h, basal, primary screen (AID 1089).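 Note: growth of clinical yeast isolate S. cerevisiae YJM 789 seeded 1000 cells per well; test concentration not given here.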 To be noted: higher = more signal, called active from +8 up or from −8 down.
Assay [3] can be described thus: S. pombe growth modifiers, basal conditions – strain 972, OD600, 24 h, no modulator, primary screen (AID 1090).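 Note: basal condition with compound alone and no growth modifier present; test concentration not given here.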 To be noted: S. pombe 972 growth, higher = more signal, called active from +8 up or from −8 down.
Assay [4] can be described thus: budding yeast growth modifiers under rapamycin – strain BY4716, OD600, 96 h, primary screen (AID 1091). Note: test concentration not given here. To be noted: S. cerevisiae BY4716 + rapamycin, higher = more signal, called active from +8 up or from −8 down.
Assay [5] concerns the target Torsin-1A-interacting protein 2 (Homo sapiens) (UniProt Q8NFQ8). Briefly: small molecules binding lysate-expressed LULL1 – cell lysate, human LULL1 lysate, 635/667 nm fluorescence, primary screen (AID 1092).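 Note: probe is lysate of COS7 cells overexpressing human LULL1; score merges per-feature 667 nm fluorescence with signal-to-noise.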 To be noted: small-molecule microarray, hLULL1 lysate binding, 635 nm fluorescence; higher = more signal.
Assay [6] in a line: optical density change of DRC41 E. coli – strain DRC41, OD650, 24 h, E. coli filamentation project, primary screen (AID 1093).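 Note: MC1000 strain lacking acrAB efflux and sulA so SOS filamentation is blocked; test concentration not given here.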 To be noted: E. coli DRC41 growth, higher = more signal, called active from +8 up or from −8 down.
Assay [7] is described as follows: probe aLefty2 binding to arrayed compounds – biochemical, biotinylated probe, 635/667 nm fluorescence, primary screen (AID 1094).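 Note: score merges spot fluorescence near 667 nm with spot signal-to-noise ratio.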 To be noted: small-molecule microarray, higher = more signal.
The test system of assay [8] is Noggin (protein binding on small-molecule microarray). Briefly: small molecules binding Noggin protein – biochemical, 635/667 nm fluorescence, primary screen (AID 1095).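 Note: score merges 667 nm feature fluorescence with signal to noise over triplicate slides.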 The settings on record: 635 nm fluorescence, higher = more signal.
Assay [9] addresses Neurogenic locus notch homolog protein 3 (Homo sapiens) (UniProt Q9UM47). The assay can be described thus: small molecules binding NOTCH3 protein – biochemical, 635/667 nm fluorescence, primary screen (AID 1096). The settings on record: small-molecule microarray, 635 nm fluorescence, higher = more signal.
Assay [10] can be described thus: probe aEGFR binding to arrayed compounds – biochemical, biotinylated probe, 635/667 nm fluorescence, primary screen (AID 1097).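 Note: probe is a biotinylated anti-EGFR antibody binding compounds printed on slides; score combines fluorescence near 667 nm and signal to noise of each spot.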 The settings on record: small-molecule microarray, higher = more signal.
The subject of assay [11] is Plasmodium falciparum Sir2 (PF13_0152, Sir2A). The assay can be described thus: Plasmodium falciparum Sir2A binding compounds – biochemical, small-molecule microarray, 635 nm fluorescence, primary screen (AID 1098).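 Note: score merges spot fluorescence intensity with its signal-to-noise ratio.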 The settings on record: fluorescence 635 nm, higher = more signal.
Assay [12] in a line: probe aDKK1 binding to arrayed compounds – biochemical, biotinylated probe, 635/667 nm fluorescence, primary screen (AID 1099).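 Note: score merges 667nm spot fluorescence with signal to noise across triplicate slides; reference of the scale not given here.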 To be noted: small-molecule microarray, higher = more signal.
Assay [13] is described as follows: probe aCHRDL2 binding to arrayed compounds – biochemical, biotinylated probe, 635/667 nm fluorescence, primary screen (AID 1100). The settings on record: small-molecule microarray, higher = more signal.
Assay [14] in a line: change in splice reporter luminescence, either direction, cell-based, HEK293, spliceosome inhibition project, primary screen (AID 1101).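 Note: HEK293 cells carrying a splicing-competent luciferase reporter gene; test concentration not given here.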 To be noted: HEK293 splicing luciferase reporter, 24 h, higher = more signal, called active from +8 up or from −8 down. On the technique in general: Reporter assays use an easily measured gene product as a stand-in for the process of interest.

Assay [15] deals with Fibroblast growth factor 10 (Homo sapiens) (UniProt O15520). Briefly: compounds binding fibroblast growth factor 10 – biochemical, small-molecule microarray, 635 nm fluorescence, primary screen (AID 1102). The settings on record: FGF10 binding, fluorescence 635 nm, higher = more signal.
For assay [16], the system named is glycogen synthase kinase-3 (GSK3A per assay name; protocol says GSK3B). The assay can be described thus: compounds binding glycogen synthase kinase-3 – biochemical, small-molecule microarray, 635 nm fluorescence, GSK3A, primary screen (AID 1103). Note: the record names both GSK3A and GSK3B. The settings on record: fluorescence 635 nm, higher = more signal.
Assay [17] deals with Epidermal growth factor receptor (Homo sapiens) (UniProt P00533). Briefly: compounds binding epidermal growth factor receptor – biochemical, small-molecule microarray, 635 nm fluorescence, primary screen (AID 1104).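 Note: score merges 667 nm emission intensity with spot signal to noise over triplicate slides.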 The settings on record: EGFR binding, higher = more signal.
The target of assay [18] is Follistatin-related protein 3 (Homo sapiens) (UniProt O95633). The assay can be described thus: compounds binding follistatin-related protein 3 – biochemical, small-molecule microarray, 635 nm fluorescence, primary screen (AID 1105).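 Note: score merges emission near 667 nm and signal to noise per printed spot across three slides.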 The settings on record: FSTL3 binding, higher = more signal.
The target in assay [19] is Dickkopf-related protein 1 (Homo sapiens) (UniProt O94907). Briefly: small molecules binding DKK1 protein – biochemical, small-molecule microarray, 635 nm fluorescence scan, primary screen (AID 1106).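 Note: score merges emission near 667 nm with signal to noise over three replicate slides.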 The settings on record: higher = more signal.
The subject of assay [20] is Inhibin beta A chain (activin A). Briefly: small molecules binding activin A – biochemical, small-molecule microarray, 635 nm fluorescence scan, primary screen (AID 1107).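 Note: mouse activin A protein probed at 4.33 µg/mL on printed slides; score merges bound-protein fluorescence near 667 nm with spot signal-to-noise.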 To be noted: INHBA, higher = more signal.

Chain of Epidermal growth factor receptor (Homo sapiens) (P00533 whole entry, looked up): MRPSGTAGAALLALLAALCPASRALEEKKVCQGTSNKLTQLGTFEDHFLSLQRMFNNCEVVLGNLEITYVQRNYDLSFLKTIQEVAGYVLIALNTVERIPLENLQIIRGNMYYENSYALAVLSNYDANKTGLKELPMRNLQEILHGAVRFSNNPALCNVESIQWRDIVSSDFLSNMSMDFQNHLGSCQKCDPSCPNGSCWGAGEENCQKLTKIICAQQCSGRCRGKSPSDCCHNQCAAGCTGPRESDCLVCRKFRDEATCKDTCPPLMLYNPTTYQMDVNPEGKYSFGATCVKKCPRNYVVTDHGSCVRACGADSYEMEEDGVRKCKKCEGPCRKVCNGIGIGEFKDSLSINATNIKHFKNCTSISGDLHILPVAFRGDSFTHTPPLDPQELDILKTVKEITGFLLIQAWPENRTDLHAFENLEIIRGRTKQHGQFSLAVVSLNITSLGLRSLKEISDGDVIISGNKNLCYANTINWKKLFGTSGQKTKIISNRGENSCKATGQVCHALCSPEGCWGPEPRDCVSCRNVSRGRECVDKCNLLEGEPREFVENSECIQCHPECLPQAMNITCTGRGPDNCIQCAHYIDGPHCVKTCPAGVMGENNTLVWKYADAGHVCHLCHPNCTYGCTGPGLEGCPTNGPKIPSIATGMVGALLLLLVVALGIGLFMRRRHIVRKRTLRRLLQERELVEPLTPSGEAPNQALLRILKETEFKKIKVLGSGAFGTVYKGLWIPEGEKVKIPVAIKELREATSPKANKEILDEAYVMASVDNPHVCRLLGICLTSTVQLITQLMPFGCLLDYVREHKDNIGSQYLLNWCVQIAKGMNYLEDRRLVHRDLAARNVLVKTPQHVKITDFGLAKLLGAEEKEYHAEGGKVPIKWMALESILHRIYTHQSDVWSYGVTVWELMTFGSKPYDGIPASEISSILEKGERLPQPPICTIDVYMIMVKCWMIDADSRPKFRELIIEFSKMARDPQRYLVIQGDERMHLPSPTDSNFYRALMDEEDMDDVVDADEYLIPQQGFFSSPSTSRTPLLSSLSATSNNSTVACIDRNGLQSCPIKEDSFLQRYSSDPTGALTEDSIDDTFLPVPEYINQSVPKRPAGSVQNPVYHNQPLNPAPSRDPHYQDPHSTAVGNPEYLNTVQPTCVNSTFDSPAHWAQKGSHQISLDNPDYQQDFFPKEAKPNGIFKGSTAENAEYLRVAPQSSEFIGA
Chain of Dickkopf-related protein 1 (Homo sapiens) (O94907 whole entry, looked up): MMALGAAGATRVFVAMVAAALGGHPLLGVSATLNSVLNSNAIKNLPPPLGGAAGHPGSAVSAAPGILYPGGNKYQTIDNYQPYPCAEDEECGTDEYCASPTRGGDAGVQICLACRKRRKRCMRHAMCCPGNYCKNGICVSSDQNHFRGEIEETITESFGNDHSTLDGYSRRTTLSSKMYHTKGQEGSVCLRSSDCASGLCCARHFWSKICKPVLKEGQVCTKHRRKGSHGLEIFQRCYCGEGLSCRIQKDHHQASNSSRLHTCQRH
Chain of Neurogenic locus notch homolog protein 3 (Homo sapiens) (Q9UM47 whole entry, looked up): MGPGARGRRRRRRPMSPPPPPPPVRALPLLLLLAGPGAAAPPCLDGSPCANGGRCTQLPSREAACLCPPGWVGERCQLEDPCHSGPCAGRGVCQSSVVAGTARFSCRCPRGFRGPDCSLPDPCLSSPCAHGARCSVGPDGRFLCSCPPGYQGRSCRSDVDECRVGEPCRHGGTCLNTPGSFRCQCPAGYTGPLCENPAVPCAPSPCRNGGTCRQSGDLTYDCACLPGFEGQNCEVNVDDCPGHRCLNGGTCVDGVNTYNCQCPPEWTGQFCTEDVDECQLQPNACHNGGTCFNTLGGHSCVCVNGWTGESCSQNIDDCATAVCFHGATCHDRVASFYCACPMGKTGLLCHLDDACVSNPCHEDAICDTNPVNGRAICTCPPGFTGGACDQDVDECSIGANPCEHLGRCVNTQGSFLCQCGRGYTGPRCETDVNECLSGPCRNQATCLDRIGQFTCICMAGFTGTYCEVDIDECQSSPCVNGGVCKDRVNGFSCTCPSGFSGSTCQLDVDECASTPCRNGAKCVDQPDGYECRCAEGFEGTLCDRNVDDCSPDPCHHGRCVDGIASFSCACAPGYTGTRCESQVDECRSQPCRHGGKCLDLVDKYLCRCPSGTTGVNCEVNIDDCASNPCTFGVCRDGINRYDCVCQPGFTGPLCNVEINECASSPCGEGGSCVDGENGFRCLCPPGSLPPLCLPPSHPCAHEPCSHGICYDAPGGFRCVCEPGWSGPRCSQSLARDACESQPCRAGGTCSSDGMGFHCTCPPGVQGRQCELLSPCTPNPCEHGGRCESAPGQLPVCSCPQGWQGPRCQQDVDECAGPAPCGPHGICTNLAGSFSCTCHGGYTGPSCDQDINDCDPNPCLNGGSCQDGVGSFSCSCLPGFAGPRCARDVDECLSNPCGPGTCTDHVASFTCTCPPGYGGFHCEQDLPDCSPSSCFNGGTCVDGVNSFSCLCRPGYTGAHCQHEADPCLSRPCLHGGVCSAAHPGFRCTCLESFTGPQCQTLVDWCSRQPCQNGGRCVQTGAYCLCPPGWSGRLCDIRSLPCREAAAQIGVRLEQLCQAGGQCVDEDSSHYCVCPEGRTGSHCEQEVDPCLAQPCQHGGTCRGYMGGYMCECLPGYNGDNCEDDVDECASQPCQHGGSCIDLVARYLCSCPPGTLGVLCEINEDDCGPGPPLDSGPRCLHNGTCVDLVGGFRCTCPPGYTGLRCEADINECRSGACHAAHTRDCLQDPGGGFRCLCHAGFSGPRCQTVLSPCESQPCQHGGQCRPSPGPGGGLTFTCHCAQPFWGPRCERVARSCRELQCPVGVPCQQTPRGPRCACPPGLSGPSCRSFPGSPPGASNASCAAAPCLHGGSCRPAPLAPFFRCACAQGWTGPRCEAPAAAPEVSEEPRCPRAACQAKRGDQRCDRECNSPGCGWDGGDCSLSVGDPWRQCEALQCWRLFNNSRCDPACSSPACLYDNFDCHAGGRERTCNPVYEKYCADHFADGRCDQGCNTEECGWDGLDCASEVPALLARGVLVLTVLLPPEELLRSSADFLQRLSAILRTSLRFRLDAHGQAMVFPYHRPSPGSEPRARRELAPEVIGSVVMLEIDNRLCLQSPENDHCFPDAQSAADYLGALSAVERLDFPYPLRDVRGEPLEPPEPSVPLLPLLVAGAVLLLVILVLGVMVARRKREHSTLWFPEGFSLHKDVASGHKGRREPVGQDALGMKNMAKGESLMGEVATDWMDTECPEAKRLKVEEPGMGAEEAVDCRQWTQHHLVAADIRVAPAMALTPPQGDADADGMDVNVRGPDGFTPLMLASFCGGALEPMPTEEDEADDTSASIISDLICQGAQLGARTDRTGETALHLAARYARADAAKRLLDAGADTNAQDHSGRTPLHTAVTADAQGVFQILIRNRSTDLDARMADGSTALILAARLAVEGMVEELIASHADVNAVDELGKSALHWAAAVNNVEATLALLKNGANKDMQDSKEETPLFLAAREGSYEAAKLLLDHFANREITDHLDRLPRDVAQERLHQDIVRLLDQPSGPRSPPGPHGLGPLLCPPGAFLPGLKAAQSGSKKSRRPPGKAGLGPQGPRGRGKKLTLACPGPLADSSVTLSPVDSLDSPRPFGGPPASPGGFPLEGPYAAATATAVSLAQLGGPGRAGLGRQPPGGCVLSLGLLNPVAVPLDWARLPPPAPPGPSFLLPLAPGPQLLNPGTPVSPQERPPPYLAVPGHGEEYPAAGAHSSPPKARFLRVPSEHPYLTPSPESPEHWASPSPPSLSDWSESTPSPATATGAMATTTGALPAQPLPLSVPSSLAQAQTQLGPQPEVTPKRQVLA
Chain of Torsin-1A-interacting protein 2 (Homo sapiens) (Q8NFQ8 whole entry, looked up): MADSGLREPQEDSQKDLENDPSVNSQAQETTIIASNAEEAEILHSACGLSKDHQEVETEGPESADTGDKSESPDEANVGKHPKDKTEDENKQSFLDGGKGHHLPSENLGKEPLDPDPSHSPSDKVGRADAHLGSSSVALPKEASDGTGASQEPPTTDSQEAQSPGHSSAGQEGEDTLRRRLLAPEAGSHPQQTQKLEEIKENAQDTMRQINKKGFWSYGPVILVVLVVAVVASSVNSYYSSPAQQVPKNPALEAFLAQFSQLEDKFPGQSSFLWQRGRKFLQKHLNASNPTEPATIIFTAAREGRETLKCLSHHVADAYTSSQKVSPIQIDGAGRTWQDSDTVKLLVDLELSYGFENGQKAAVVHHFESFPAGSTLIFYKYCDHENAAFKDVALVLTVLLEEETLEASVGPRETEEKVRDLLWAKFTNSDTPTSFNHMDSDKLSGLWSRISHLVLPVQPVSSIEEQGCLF
Chain of Fibroblast growth factor 10 (Homo sapiens) (O15520 whole entry, looked up): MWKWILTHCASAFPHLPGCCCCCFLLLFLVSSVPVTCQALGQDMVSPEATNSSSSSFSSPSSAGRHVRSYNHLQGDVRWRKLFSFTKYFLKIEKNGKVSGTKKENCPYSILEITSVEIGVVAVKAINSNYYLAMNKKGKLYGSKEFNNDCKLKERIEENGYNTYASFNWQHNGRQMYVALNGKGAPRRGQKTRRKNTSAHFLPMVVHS
Chain of Follistatin-related protein 3 (Homo sapiens) (O95633 whole entry, looked up): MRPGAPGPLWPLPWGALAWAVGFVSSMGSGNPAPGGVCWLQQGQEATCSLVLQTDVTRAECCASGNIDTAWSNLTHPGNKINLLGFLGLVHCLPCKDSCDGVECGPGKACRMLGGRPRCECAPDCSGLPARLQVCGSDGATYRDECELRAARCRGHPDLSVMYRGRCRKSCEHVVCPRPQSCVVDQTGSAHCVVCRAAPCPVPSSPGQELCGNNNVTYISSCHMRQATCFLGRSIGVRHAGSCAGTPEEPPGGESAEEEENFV

Take `CCc1cc2c(nc1CC)CCN(CCC(C)=NOC[C@@H](C)[C@H](OCc1ccccc1)C(C)C)C2`: the composite z-score in assay [1] is 0.0757; in assay [5], 0.198; in assay [7] it was -0.224; in assay [8], -0.249; in assay [9], -1.38; in assay [10], -0.25. The composite z-score is -0.482 in assay [11]; -0.375 in assay [12]; -0.244 in assay [13]; -1.58 in [15]; -1.04 in assay [16]; -0.812 in assay [17]. Further, the composite z-score in assay [18] is -1.28; in assay [19], -1.06; in assay [20] it was -0.187. Also, the z-score in assay [2] is -2.41 (inactive); in assay [3] it was -4.16 (inactive); in assay [4], -1.32 (inactive); in assay [6], -0.966 (inactive); in assay [14], -1.3 (inactive).
`CCN1C(=O)[C@H]2[C@H]3[C@H](O)[C@H](O)CC(=NNC(=O)OCc4ccccc4)[C@H]3CC[C@H]2C1=O`: the composite z-score was -0.72 in assay [1]; -0.3 in [5]; 0.0166 in [7]; 0.667 in [8]; -0.169 in [9]; -0.132 in assay [10]. In addition, the composite z-score in assay [11] was -0.0508; in [12] it was 0.0829; in [13] it was 0.877; in [15], 0.186; in assay [16], -0.493; in [17], -0.198. Besides, the composite z-score in assay [18] was -0.0353; in [19] it was -0.26; in assay [20], 0.0251. Further, the z-score in assay [2] was -0.0067 (inactive); in assay [3], 0.0826 (inactive); in [4] it was -0.144 (inactive); in [6], -0.667 (inactive); in assay [14] it was -0.45 (inactive).
`CCCNC(=O)OC[C@H]1O[C@H](CCON=C[C@@H](C)[C@H](OCc2ccccc2)C(C)C)C=C[C@@H]1Oc1ccc(OC)cc1`: the composite z-score in assay [1] was -0.295; in assay [5], -0.605; in [7] it was -0.0753; in assay [8], -0.0593; in assay [9], -0.942; in assay [10], -0.141. In addition, the composite z-score was -0.369 in [11]; -0.275 in assay [12]; -0.228 in assay [13]; -0.302 in assay [15]; -1.32 in assay [16]; 0.332 in assay [17]. The figures for the composite z-score in assay [18], in assay [19] and in [20] were -0.245, 0.159 and 0.33, respectively. The z-score in [2] was -2.24 (inactive); in assay [3] it was -1.52 (inactive); in assay [4], -0.25 (inactive); in assay [6], -1.13 (inactive); in [14] it was -1.54 (inactive).
As to `COc1cccc([C@H](O)Cn2cc(-c3ccc(CON=C(C)C)cc3)nn2)c1`, the composite z-score was 0.0112 in [1]; -0.441 in [5]; -0.0561 in [7]; -0.197 in assay [8]; -1.27 in [9]; 0.0709 in assay [10]. Further, the composite z-score is -0.548 in assay [11]; -0.122 in assay [12]; -0.0514 in assay [13]; 0.155 in assay [15]; -0.559 in assay [16]; -0.392 in assay [17]. The composite z-score in assay [18] was -0.549; in assay [19] it was -0.115; in [20], 0.575. For the same compound, the z-score in [2] was -0.733 (inactive); in assay [3] it was 0.16 (inactive); in assay [4], -0.625 (inactive); in assay [6], 1.2 (inactive); in assay [14], 0.62 (inactive).
For the compound `CCOC(=O)[C@H](CC(C)C)NC(=O)CCC1CC(OC(=O)NCCc2ccc(F)cc2)CC2(CCCC(COC(=O)NCCCN3CCCC3=O)O2)O1` (stereo not given in full), the composite z-score was 0.838 in assay [1]; 1.26 in assay [5]; -0.132 in [7]; 0.144 in assay [8]; 0.965 in assay [9]; -0.0208 in [10]. The composite z-score in assay [11] was -0.0927; in [12], -0.234; in assay [13] it was -0.509; in assay [15] it was 0.93; in assay [16], 0.519; in assay [17] it was 0.261. Also, the composite z-score in assay [18] was 0.572; in [19], 0.946; in assay [20], -0.131. Besides, the z-score in [2] was -0.388 (inactive); in [3], 0.531 (inactive); in [4], 0.0799 (inactive); in assay [6], 0.546 (inactive); in assay [14], 0.764 (inactive).
For `CC(C)[C@@H](OCc1ccccc1)[C@H](C)C=NOC[C@@H](O)[C@H]1O[C@@H]2OC(C)(C)O[C@@H]2[C@H]1O`, the composite z-score in assay [1] is 0.763; in assay [5], 0.758; in assay [7] it was -0.132; in assay [8] it was 1.07; in assay [9], 0.676; in assay [10], -0.0828. For the same compound, the composite z-score was 0.635 in assay [11]; -0.0784 in [12]; -0.609 in [13]; 0.355 in [15]; 0.151 in assay [16]; 0.677 in [17]. Moreover, the composite z-score was 0.628 in [18], 0.254 in assay [19] and -0.519 in assay [20]. The z-score in assay [2] was 0.87 (inactive); in assay [3], 1.05 (inactive); in assay [4], 0.821 (inactive); in assay [6], 0.517 (inactive); in assay [14], -0.262 (inactive).
